CYP2C9 activ: activators of human CYP2C9. recombinant CYP2C9, luciferin-H conversion, luminescence; active compounds read high; factor 1 = untreated enzyme, 0 = blocked. activation factor at 5 µM. actives 1.4% (n = 96,000). AID 1024. P11712;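 active = activation factor of 2 or more for CYP2C9 at a 5 µM dose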
Target sequence (P11712 whole entry, looked up): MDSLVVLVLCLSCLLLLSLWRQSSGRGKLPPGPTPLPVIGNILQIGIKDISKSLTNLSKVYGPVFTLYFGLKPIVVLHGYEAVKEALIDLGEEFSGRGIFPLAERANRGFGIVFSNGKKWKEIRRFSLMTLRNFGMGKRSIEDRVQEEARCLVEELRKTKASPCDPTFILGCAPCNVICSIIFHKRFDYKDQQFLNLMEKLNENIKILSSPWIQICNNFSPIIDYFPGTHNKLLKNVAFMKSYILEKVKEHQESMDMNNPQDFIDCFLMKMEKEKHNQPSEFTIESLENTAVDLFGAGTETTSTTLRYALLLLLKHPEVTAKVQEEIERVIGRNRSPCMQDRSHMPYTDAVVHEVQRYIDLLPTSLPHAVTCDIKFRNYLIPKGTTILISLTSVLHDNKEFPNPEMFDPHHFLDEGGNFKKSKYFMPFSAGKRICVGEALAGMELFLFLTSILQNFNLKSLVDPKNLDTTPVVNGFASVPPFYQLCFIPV
CYP2C19 activ: increases human CYP2C19 enzyme activity; P33261; recombinant CYP2C19, luciferin-H EGE luminescence; active compounds read high; 0 = fully inhibited enzyme, 1 = untreated enzyme; activation factor at 5 µM; 96,000 tested, under 10 active; AID 1025;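 active = activation factor of at least 2 at 5 µM in the primary screen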
sEH inh: blocks human soluble epoxide hydrolase activity; recombinant human sEH enzymatic activity assay; inhibition, % at 2 µM; actives 0.34% (n = 91,000); in the data active = inhibition above about 80%
CYP2C9 inh: human CYP2C9 inhibition; P11712; CYP2C9 Supersomes, luciferin-H conversion, luminescence; inhibition, % at 5 µM; actives 20% (n = 96,000); AID 777;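 active = blocking of liver enzyme CYP2C9 beyond about 50% at 5 µM, limit read from the data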
CYP2C19 inh: inhibitors of human CYP2C19; P33261; CYP2C19 Supersomes, luciferin-H EGE luminescence, 30 min; inhibition, % at 5 µM; actives 21% (n = 96,000); AID 778;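 active = CYP2C19 inhibition above a set limit at 5 µM in the primary screen, cut at about 50% in these data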
sEH activator: increases human soluble epoxide hydrolase activity; P34913; purified human sEH enzymatic activity, activator screen; activation, % at 2 µM; actives 0.04% (n = 91,000); AID 717; in the data active = activation above about 37%
Numbers stand for hits. In the library only some 27% were active in any assay of this set; here they are far more common.

CCOC(=O)c1sc2ncnc(N3CCN(C(=O)OCC)CC3)c2c1C was read as CYP2C9 activ inactive, CYP2C19 activ inactive, CYP2C9 inh 76 and CYP2C19 inh inactive.
Cc1ccc(-c2nnn(CC(=O)O)n2)cc1 was read as CYP2C9 activ inactive, CYP2C19 activ inactive, sEH inh inactive, CYP2C9 inh inactive, CYP2C19 inh inactive and sEH activator inactive.
Screening O=C(c1ccc(COc2ccccc2Cl)o1)N1CCN(c2ccccc2)CC1 returned CYP2C9 activ inactive, CYP2C19 activ inactive, CYP2C9 inh 96.7 and CYP2C19 inh 91.9.
`CCSc1nc(O)c(C2OC(=O)c3c2ccc(OC)c3OC)c(=O)n1CC` (configuration not stated) gave CYP2C9 activ inactive, CYP2C19 activ inactive, sEH inh inactive, CYP2C9 inh inactive, CYP2C19 inh inactive and sEH activator inactive.
For CC1(C)C(=O)NCCN1C(=O)CCC(=O)O the results were sEH inh inactive and sEH activator inactive.
Screening COc1ccc(OC)c(N(CC(=O)NCc2cccnc2)S(C)(=O)=O)c1 returned CYP2C9 activ inactive, CYP2C19 activ inactive, sEH inh inactive, CYP2C9 inh inactive, CYP2C19 inh 71 and sEH activator inactive.
Screening CC(C)n1c(CCC(=O)O)ccc1-c1ccccc1 returned CYP2C9 activ inactive, CYP2C19 activ inactive, sEH inh inactive, CYP2C9 inh inactive, CYP2C19 inh inactive and sEH activator inactive.
Screening Cc1nc2ccccc2cc1OCc1ccc(Cl)cc1 returned CYP2C9 activ inactive, CYP2C19 activ inactive, CYP2C9 inh inactive and CYP2C19 inh inactive.
`CCCC(c1nnnn1Cc1ccco1)N1CCN(c2cc(Cl)ccc2C)CC1` (configuration not stated) gave CYP2C9 activ inactive, CYP2C19 activ inactive, sEH inh inactive, CYP2C9 inh 60, CYP2C19 inh inactive and sEH activator inactive.
For CC(C)C(=O)N1CCN(c2nc(-c3ccccc3)c3c(c2C#N)CCCC3)CC1 the results were CYP2C9 activ inactive, CYP2C19 activ inactive, sEH inh inactive, CYP2C9 inh 94, CYP2C19 inh 98 and sEH activator inactive.
COc1cc(/C=N/NC(=O)c2nc(C)cc(C)n2)ccc1O was read as CYP2C9 activ inactive, CYP2C19 activ inactive, sEH inh inactive, CYP2C9 inh inactive, CYP2C19 inh inactive and sEH activator inactive.
For COc1ccc(-c2nc(-c3ccccc3)c(-c3cc([N+](=O)[O-])ccc3C)[nH]2)cc1OC the results were CYP2C9 activ inactive, CYP2C19 activ inactive, sEH inh inactive, CYP2C9 inh inactive, CYP2C19 inh inactive and sEH activator inactive.
Screening Cc1ccccc1NC1=C(Cl)C(=O)OC1OC(C)C (configuration not stated) returned CYP2C9 activ inactive, CYP2C19 activ inactive, sEH inh inactive, CYP2C9 inh inactive, CYP2C19 inh 96 and sEH activator inactive.
For c1ccc(Cn2nnc3c(N4CCOCC4)ncnc32)cc1 the results were CYP2C9 activ inactive, CYP2C19 activ inactive, sEH inh inactive, CYP2C9 inh inactive, CYP2C19 inh 76 and sEH activator inactive.
CCCn1c(O)c(CN2CCCCC2)c(C)c(C#N)c1=O was read as CYP2C9 activ inactive, CYP2C19 activ inactive, CYP2C9 inh 63 and CYP2C19 inh inactive.
Screening CC(=O)Nc1ccc(-c2csc(NCc3ccco3)n2)cc1 returned sEH inh inactive and sEH activator inactive.
O=C(CSc1nnc(NC(=O)c2ccco2)s1)NC1CCCCC1 was read as CYP2C9 activ inactive, CYP2C19 activ inactive, sEH inh inactive, CYP2C9 inh inactive, CYP2C19 inh inactive and sEH activator inactive.
Screening COC(=O)c1cc(Br)c(=O)n(CCN2CCCCC2)c1 returned CYP2C9 activ inactive, CYP2C19 activ inactive, sEH inh inactive, CYP2C9 inh inactive, CYP2C19 inh inactive and sEH activator inactive.
For O=C1CC(c2ccc3c(c2)OCO3)CN1 (configuration not stated) the results were CYP2C9 activ inactive, CYP2C19 activ inactive, CYP2C9 inh inactive and CYP2C19 inh inactive.
Screening Nc1ccc2nn(-c3cccc4ccccc34)nc2c1 returned CYP2C9 activ inactive, CYP2C19 activ inactive, sEH inh inactive, CYP2C9 inh 51, CYP2C19 inh inactive and sEH activator inactive.
`Cc1ccc2oc(=O)c3cc(C(=O)NCc4ccco4)sc3c2c1` gave CYP2C9 activ 2.1, CYP2C19 activ inactive, CYP2C9 inh inactive and CYP2C19 inh inactive.
Screening Cc1cc(C(C)(C)C)cc(S(=O)(=O)NCCO)c1C returned CYP2C9 activ 3, CYP2C19 activ inactive, sEH inh inactive, CYP2C9 inh inactive, CYP2C19 inh inactive and sEH activator inactive.
Cc1ccc(C)c(/C(O)=C2\C(=O)C(=O)N(CCCn3ccnc3)C2c2cccnc2)c1 (configuration not stated) was read as sEH inh inactive and sEH activator inactive.
Screening O=C(CSc1nc2ccccc2o1)Nc1ccccc1 returned CYP2C9 activ inactive, CYP2C19 activ inactive, sEH inh inactive, CYP2C9 inh inactive, CYP2C19 inh 63.4 and sEH activator inactive.
For CCn1nnnc1NCc1ccc(N2CCCC2)cc1 the results were CYP2C9 activ inactive, CYP2C19 activ inactive, CYP2C9 inh 81.4 and CYP2C19 inh 79.3.
CCCCNC(=O)NC1C(NC(=O)NCCCC)N(C)C(=O)N1C (configuration not stated) was read as CYP2C9 activ inactive, CYP2C19 activ inactive, sEH inh inactive, CYP2C9 inh inactive, CYP2C19 inh inactive and sEH activator inactive.
Brc1ccc(OCc2nc(-c3ccccn3)n[nH]2)cc1 was read as CYP2C9 activ inactive, CYP2C19 activ inactive, sEH inh inactive, CYP2C9 inh 62, CYP2C19 inh 71 and sEH activator inactive.
`Cc1nc(NCc2ccc3c(c2)OCO3)c2oc3ccccc3c2n1` gave sEH inh inactive and sEH activator inactive.
Screening Cc1onc(-c2c(F)cccc2Cl)c1C(=O)NCc1cccs1 returned CYP2C9 activ inactive, CYP2C19 activ inactive, sEH inh inactive, CYP2C9 inh 84, CYP2C19 inh 85 and sEH activator inactive.
CC1CCN(c2nc(-c3ccco3)c3c(c2C#N)CC(C)(C)OC3)CC1 was read as CYP2C9 activ inactive, CYP2C19 activ inactive, CYP2C9 inh 55.8 and CYP2C19 inh inactive.
Screening COc1cc(OC)nc(NC2OC(=O)c3ccccc32)n1 (configuration not stated) returned CYP2C9 activ inactive, CYP2C19 activ inactive, sEH inh inactive, CYP2C9 inh inactive, CYP2C19 inh inactive and sEH activator inactive.
`CCOC(=O)c1oc2cccc(O)c2c1C` gave CYP2C9 activ 2.4, CYP2C19 activ inactive, sEH inh inactive, CYP2C9 inh inactive, CYP2C19 inh inactive and sEH activator inactive.
For C=CCN1CCN(c2ccncc2S(=O)(=O)N2CCOCC2)CC1 the results were CYP2C9 activ inactive, CYP2C19 activ inactive, sEH inh inactive, CYP2C9 inh inactive, CYP2C19 inh inactive and sEH activator inactive.

High-throughput results: PubChem BioAssay, several laboratories
